# Results: paper PMC7819943, “Rice protein-binding microarrays: a tool to detect cis-acting elements near promoter regions in rice”
# The full ranking holds about 68,000 sequences; the median of “fluorescence intensity (a.u.)” is about 9,100, and the highest 2% start at about 16,000. This excerpt belongs to a sample that is enriched for the highest values.
# Biological target: OsWRKY34 (Oryza sativa, UniProt Q0JBA9 1-250)
# Experiment: protein-binding microarray (RPBM); PBS, 2% BSA, 51.3 ng/ul salmon testes DNA, 50 uM zinc acetate, 200 nM TF, 25 C, 1 h; high values mean tight binding
# Conditions: protein: recombinant; tags: N-terminal polyhistidine and DsRed monomer fusion (pET32a); label: CyDye5-dUTP incorporated in the synthesized complementary strand; 3' TTTTT single-stranded linker to array surface; dsDNA, one strand shown
# Procedure, shortened: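 The binding signal for each feature is its fluorescence intensity in arbitrary units. An Axon 4000B scanner was used to read a custom Agilent array that had been made double-stranded with Cy5-dUTP primer extension, blocked with 2% BSA, incubated at 25 °C for 1 h with 200 nM protein in PBS, 2% BSA, salmon testes DNA and 50 µM zinc acetate, and washed. The protein was an N-terminal polyhistidine–DsRed transcription factor fusion from E. coli BL21-CodonPlus, purified on Ni–NTA.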
# Chain of OsWRKY34 (Q0JBA9 entry or part of it): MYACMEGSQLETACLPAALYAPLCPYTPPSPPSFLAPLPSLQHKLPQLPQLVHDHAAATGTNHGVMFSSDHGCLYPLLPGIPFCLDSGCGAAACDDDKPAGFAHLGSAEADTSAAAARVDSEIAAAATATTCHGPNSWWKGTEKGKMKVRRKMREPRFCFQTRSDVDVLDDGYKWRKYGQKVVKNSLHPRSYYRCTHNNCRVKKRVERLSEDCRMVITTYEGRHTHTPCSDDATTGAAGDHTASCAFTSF
row,Sequence,binding signal
1,ATTTTGGTCAAATTTAAACTAATCTAAGTTTGACTAATTTCGGAGTCACCTAGTGCAG,8610 fluorescence intensity (a.u.)
2,GCGGTGGAGGGCCGGCGGAGAGGGGAGCAGCGGTGGAGGGCGGAGTCACCTAGTGCAG,11000 fluorescence intensity (a.u.)
3,CGTTGAGTTGGTTTAGGGGTGGACTGATTTGCCTTTGCCCCGGAGTCACCTAGTGCAG,12900 fluorescence intensity (a.u.)
4,CATTGACTTTTTTAAACATGTTTGACTGTTCGTCTTATTCCGGAGTCACCTAGTGCAG,11500 fluorescence intensity (a.u.)
5,TTCATTCATATGGTGTAACTTTTTGTCGCTGTAGGATCGCCGGAGTCACCTAGTGCAG,8130 fluorescence intensity (a.u.)
6,TTGACTTTTGCTTGCACTGTTTGATTACTCGTCTTATTAACGGAGTCACCTAGTGCAG,8670 fluorescence intensity (a.u.)
7,ATGGGGTTGACTTTTTTTTAGGGATTGCTAGGTGCACCGTCGGAGTCACCTAGTGCAG,20100 fluorescence intensity (a.u.)
8,CCCCAGCCCAGTTGGGCCCAAACTGTCCATTCCAGCCATCCGGAGTCACCTAGTGCAG,8330 fluorescence intensity (a.u.)
9,AGGGAGCCTATTTTAATGTATGACACCGTTGACTTTTTTGCGGAGTCACCTAGTGCAG,19200 fluorescence intensity (a.u.)
10,GGGTTCACCACCAAACTCGCCACCTATAAACGCTCCTCGCCGGAGTCACCTAGTGCAG,9030 fluorescence intensity (a.u.)
11,GTTGGTTTTGGGGTTTTGGAGCGTTGCGGATTGCCACGGCCGGAGTCACCTAGTGCAG,10300 fluorescence intensity (a.u.)
12,ACACCATTGACTTTTTAATATGTGTTTGACCATTCGTCTTCGGAGTCACCTAGTGCAG,19200 fluorescence intensity (a.u.)
13,TTCTTTTCTTTTTCTTTTTCGTTTTCTTCTTATTCTTTTTCGGAGTCACCTAGTGCAG,12900 fluorescence intensity (a.u.)
14,TGCAAGCTCCGCCGTTTGTGTGTAATGGGGTTTCCCAAATCGGAGTCACCTAGTGCAG,8230 fluorescence intensity (a.u.)
15,GTCTCGCTTTCTCTCTCTAGGGTTTTTCCCCACTTTCGTTCGGAGTCACCTAGTGCAG,13700 fluorescence intensity (a.u.)
16,CACCACACGTCACGCTTCCACCTCCACCTCCACCTCACTGCGGAGTCACCTAGTGCAG,11900 fluorescence intensity (a.u.)
17,GGTTTGGCTTGGCTTGGCGGCTGGTTCTGCTGAGGCTGACCGGAGTCACCTAGTGCAG,11900 fluorescence intensity (a.u.)
18,ACTATCTTAGCCATTCCAACGCCGTCTTTCCTCGGTCCTCCGGAGTCACCTAGTGCAG,12500 fluorescence intensity (a.u.)
19,GCGGAGGAGGGCGGGAGGAAGCGGGTGGCGGCGGCGGAGTCGGAGTCACCTAGTGCAG,10900 fluorescence intensity (a.u.)
20,TAGCTATTGCTCGCTGGCCTACCATTAATTAGTATACTGTCGGAGTCACCTAGTGCAG,8800 fluorescence intensity (a.u.)
21,AGCATATCAGCCACTCTTTCTTCTTTGTCTTTATCAACTCCGGAGTCACCTAGTGCAG,8250 fluorescence intensity (a.u.)
22,CCGCTGCTGTTTTCTTTTCTTTTGTAAGTGTGTAACGTTACGGAGTCACCTAGTGCAG,9400 fluorescence intensity (a.u.)
23,TGGGTGGGTTGGGTGGGTGGGTGGGTGCGCGGCGGGTATGCGGAGTCACCTAGTGCAG,32800 fluorescence intensity (a.u.)

row,Sequence,binding signal
1,GCTGCCCCTTGTACTTACTTCTATCATCTTTCTTCCCACACGGAGTCACCTAGTGCAG,8880 fluorescence intensity (a.u.)
2,AAATATTTGACGCCGTTGACTTTTTTAAATATGTTTAACCCGGAGTCACCTAGTGCAG,27200 fluorescence intensity (a.u.)
3,TGTACAGTTGGTTCTTTTCTTTTTTTTTTTCAGTTGAGTCCGGAGTCACCTAGTGCAG,9330 fluorescence intensity (a.u.)
4,GGGTTACGGCTGCAAGCTTGTTCTCTCCAGATGGGGAGTTCGGAGTCACCTAGTGCAG,10400 fluorescence intensity (a.u.)
5,GAATGGTCAAACACGTACTAAAAAAGTCAACGGTGTCAAACGGAGTCACCTAGTGCAG,17500 fluorescence intensity (a.u.)
6,TCTGTATGGTCTACTTGTTTGATTGATTGATAATTTTACACGGAGTCACCTAGTGCAG,9240 fluorescence intensity (a.u.)
7,ATAGCCAACTATTACTTTTAAATTATTTATAGTCAAATTTCGGAGTCACCTAGTGCAG,9190 fluorescence intensity (a.u.)
8,TTCCTTTGTTTAGTTGTTTGTTTTACATTCCACTCTACTACGGAGTCACCTAGTGCAG,9220 fluorescence intensity (a.u.)
9,TTATATGATGTTGTTGACTTTTTGACAAATGTTTAATCATCGGAGTCACCTAGTGCAG,8810 fluorescence intensity (a.u.)
10,ATATTATAAGTTGTTTTGACTTTTTGCTAGTCAAACTTATCGGAGTCACCTAGTGCAG,14200 fluorescence intensity (a.u.)
11,CCGCTGCCGCTTCCGCTTCCGCTTCTTCCGTTCTGGAGACCGGAGTCACCTAGTGCAG,10400 fluorescence intensity (a.u.)
12,GTCTCCGCGCGCGCTCTCTCTTTCGTTCACTCTCGCTTTCCGGAGTCACCTAGTGCAG,14500 fluorescence intensity (a.u.)
13,GGATCGCGTGGTTTGTGTCGTGTCTTTGCATACGGCGACACGGAGTCACCTAGTGCAG,8300 fluorescence intensity (a.u.)
14,CTCTCTCTCTCTCTCTCTCTCTCTCTCTTCGCCGCGCGGCCGGAGTCACCTAGTGCAG,18300 fluorescence intensity (a.u.)
15,AGAGGAGACAGAACCCCTGACTTTATACAGTTTGCAGTTACGGAGTCACCTAGTGCAG,8340 fluorescence intensity (a.u.)
16,TGATATCTTTTTCTTTAATGACTTTCCGTGTTTTCAACGTCGGAGTCACCTAGTGCAG,8090 fluorescence intensity (a.u.)
17,TTGTGTAGGTTTTGTTTCTTTCTTCTTTTTTCGAAAAGAGCGGAGTCACCTAGTGCAG,8940 fluorescence intensity (a.u.)
18,ATCTTTTTCTACTATCACTATATCATATTCTATTTTTTTTCGGAGTCACCTAGTGCAG,10500 fluorescence intensity (a.u.)
19,TGCGTGGGTCCCAACTCCGGCCGTCTTCCGCCGTTGGATCCGGAGTCACCTAGTGCAG,8940 fluorescence intensity (a.u.)
20,TGACATGGTTGTTAGGGTTTGCGAGCAAATTTTCGTGGGGCGGAGTCACCTAGTGCAG,10100 fluorescence intensity (a.u.)
21,GGATTGGTTTTGAGATTGTTCTGTCAGATGGGGATTGTTTCGGAGTCACCTAGTGCAG,12700 fluorescence intensity (a.u.)
22,TTCTTCTAGAGGAGGAGGAGGCGGCGGGGCGGCGGGCGAGCGGAGTCACCTAGTGCAG,17300 fluorescence intensity (a.u.)
23,AGTCCGACTTTTCCTTTTTTTTTTCCGTGTTTTCCGTTTCCGGAGTCACCTAGTGCAG,14800 fluorescence intensity (a.u.)
